Laboratory results from PubChem BioAssay AID485317 (Broad Institute, 2010).
Hit rate of the full screen: of about 290,000 compounds, about 11,000 (3.8%) were called active. What follows is part of a selection rich in actives, with near analogues and random picks from the rest. Values without a mark were called inactive.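 The calls were made as follows: active = mean replicate inhibition above about 79%, with every replicate also reaching it (limit read from the data); inconclusive = only one of the two criteria met; inactive = mean below limit and not every replicate reaching it.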

Molecular target: FAD-linked sulfhydryl oxidase ALR (Homo sapiens) (UniProt P55789)
Sequence (P55789 whole entry, looked up): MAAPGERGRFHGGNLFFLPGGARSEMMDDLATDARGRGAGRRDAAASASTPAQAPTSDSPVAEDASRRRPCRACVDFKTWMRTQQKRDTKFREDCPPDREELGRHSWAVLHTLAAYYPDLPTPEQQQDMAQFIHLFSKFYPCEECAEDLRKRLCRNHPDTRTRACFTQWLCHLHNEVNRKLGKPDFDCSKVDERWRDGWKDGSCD
Test: ALR-catalysed DTT oxidation blockers – biochemical, H2O2 detection, HRP-luminol luminescence, single point, primary screen (AID 485317)
Details: purified ALR, active compounds read high, concentration not given here

SMILES	inhibition
CCOC(=O)c1cccc(NC(=O)CCc2nnc3ccc(N4CCOCC4)nn23)c1	26.9%
c1ccc2c(CNn3cnnc3)cccc2c1	-6.4%
COc1ccc(CCNC(=O)CS(=O)(=O)Cc2nc(-c3ccc(C)cc3)oc2C)cc1OC	21.5%
Cc1nnc(SCc2cccc(Cl)c2)n(N)c1=O	-0.251%
CC(C)c1ccc(Nc2nnc(SCC(=O)c3nnc(-c4ccccc4)o3)s2)cc1	98.1% (active)
O=C(Nc1ccc2c(c1)OCO2)C1CC1(Cl)Cl (stereo not given)	-6.35%
O=C(COC(=O)c1cccc(Cl)c1)NC(=O)NCc1ccccc1	-1.07%
CN(C)CC(O)COc1ccc(C(C)(C)c2ccc(OCC(O)CN(C)C)cc2)cc1 (stereo not given)	-9.59%
O=C(COC(=O)c1ccc2c(c1)OCCO2)NCc1ccccc1Cl	1.29%
O=C(O)c1ccc(Cn2c(=S)[nH]c3cc(Cl)ccc3c2=O)cc1	94.9% (active)
COc1ccccc1C(=O)Nc1ccccc1C(=O)Nc1ccccc1	4.88%
CCOc1ccc(NC(=O)CN(C)C(=O)CCSc2ccc(F)cc2)cc1OCC	-3.71%
Cc1cccc(NC(=O)c2ccc(S(=O)(=O)N(C)CC3CCCO3)cc2)c1C (stereo not given)	-10.6%
CCCCNC(=O)CSc1nccn1Cc1ccccc1	11.9%
O=C(COC(=O)c1cccc(Cl)c1)Nc1ccc2[nH]c(=O)[nH]c2c1	-0.957%
O=C(/C=C/c1ccc([N+](=O)[O-])cc1)NCCSCc1ccco1	98.4% (active)
CC(=O)NC12CC3CC(C1)CC(C(=O)N1CCN(C(=O)c4ccco4)CC1)(C3)C2	-2.95%
O=C(CSc1nnc(Nc2ccccc2F)s1)NC1CCCC1	-1.36%
CC1=NN(C(N)=S)C(=O)C1N=Nc1cc(Cl)ccc1Cl (stereo not given)	34.1%
COc1cc(C(=O)NCc2nnc(SCC(=O)c3ccc(Cl)cc3)o2)cc(OC)c1OC	-31.3%
CCCCN1C(N)=NC[C@@H]1CC1CCCCC1	98.3% (active)
CCOc1ccc(-c2cc(C(=O)N/N=C/c3ccc(O)cc3)c3ccccc3n2)cc1	1.65%
Cc1cc(Nc2ccc(Br)cc2)nc2ccccc12	-3.49%

SMILES	inhibition
S=C(NCCc1ccccc1)NCc1ccccc1Cl	5.1%
CN(CC(=O)Nc1ccc(Cl)cc1)C(=O)c1ccc(COc2ccccc2)cc1	-2.8%
CCOC(=O)CSc1ccccn1	-2.85%
CC(=O)CCC(=O)c1ccc2ccccc2c1	-2.18%
O=C(C1CC(=O)N(C2CCCCC2)C1)N1CCN(c2ccccc2)CC1 (stereo not given)	68.2%
COc1ccc(NC2CCCN(C(=O)c3ccncc3)C2)cc1 (stereo not given)	95.8% (active)
Cc1ccc(N2C(=O)SC(N(CC(=O)O)c3ccc(C)cc3)C2=O)cc1 (stereo not given)	0.583%
O=C(N=C1SC2CS(=O)(=O)CC2N1c1ccccc1)c1ccccc1 (stereo not given)	-1.67%
Cc1ccc(S(=O)(=O)NCCNC(C)c2ccc(Br)cc2)cc1 (stereo not given)	-1.35%
Cc1ccccc1N1CC(C(=O)Nc2ccc3c(c2)OCO3)CC1=O (stereo not given)	-35.2%
O=C(/C=C/c1ccccc1[N+](=O)[O-])NCC1CCCO1 (stereo not given)	-4.47%
Cc1cccc(C(=O)N[C@H](C(=O)NCc2cccs2)C(C)C)c1	0.403%
Cc1cccc(Nc2ccccc2C(=O)NCc2ccco2)c1C	98.6% (active)
Cc1ccc(-c2cc(C(=O)N/N=C/C=C/c3ccco3)c3ccccc3n2)cc1C	-5.26%
COc1ccc(-c2n[nH]c(C)c2-c2ccc(OC)c(OC)c2)c(O)c1	25.6%
COc1ccc(OC)c(S(=O)(=O)Nc2c(C)nn(C)c2C)c1	-0.73%
O=C(NCCc1ccc(Cl)cc1)c1cccc(N2CCCC2=O)c1	2.63%
CN(C)S(=O)(=O)c1cccc(-c2nn(-c3ccccc3)cc2/C=C2\SC(=S)N(CC(=O)O)C2=O)c1	95.8% (active)
CCc1ccc(C(=O)NC(=S)Nc2ccccc2N2CCOCC2)cc1	-1.76%
COc1cc(OC)cc(-c2c(C#Cc3ccsc3)c3cc(-c4ccc(SC)cc4)ccc3n2C)c1	-4.93%
CC1=CC(C)(C)Nc2ccc(OC(=O)CN3C(=O)C4CCCCC4C3=O)cc21 (stereo not given)	85.4% (active)
Cc1ccc([C@@H]2CC=C(C(=O)O)[C@H](c3cccc(Cl)c3)N2S(=O)(=O)c2ccc(C)cc2)cc1	4.58%
